Assay [1] addresses Cellular tumor antigen p53 (Homo sapiens) (UniProt P04637). The assay can be described thus: Primary qHTS for small molecule compounds that upregulate eGFP-tagged delta133p53alpha (in N-terminal) cells. (AID 2060322). Also: nearly all actives have a fitted effect of over 75% in size. Also: potency is read from the fitted curve at half-maximal effect.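 As to activation: series mostly up to about 56 µM; 0% = DMSO vehicle and 100% = reference activator.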 The note with it: NCI-H358 eGFP-delta133p53alpha fluorescence, 24 h; activation: stronger effect = higher value. Summed up:
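NCI-H358 cells pre-induced 24 h with 10 ng/ml doxycycline to express N-terminal eGFP-delta133p53alpha, then dosed 24 h at 37C without doxycycline; fixed, Hoechst-stained, GFP intensity by laser scanning cytometry, normalized to DMSO (0%) and 57.5 uM 5-azacytidine (100%).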
On the technique in general: In qHTS, concentration-response curves come from the screen itself.

In assay [2] the target is Aldehyde dehydrogenase, mitochondrial (Homo sapiens) (UniProt P05091). As to the kind of experiment: qHTS for Inhibitors of the Aldehyde Dehydrogenase Family (ALDH2) Primary screen (AID 2061308).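 Also: plate controls were vehicle for no effect and reference inhibitor for full effect; nearly all actives have a fitted effect of over 55% in size.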
For assay [3], the target named is Retinaldehyde dehydrogenase 3 (Homo sapiens) (UniProt P47895). As to the kind of experiment: qHTS for Inhibitors of the Aldehyde Dehydrogenase Family (ALDH1A3) Validation screen (AID 2061312). Also: nearly all actives have a fitted effect of over 45% in size. Also: potency is read from the fitted curve at half-maximal effect.
Assay [4] shares this target. The assay can be described thus: qHTS for Inhibitors of the Aldehyde Dehydrogenase Family (ALDH1A3) Primary screen (AID 2061315).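 Also: plate controls were DMSO vehicle for no effect and reference inhibitor for full effect.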
Assay [5] is described as follows: BET inhibitor-based combinations targeting novel dependencies in MECOM-rearranged (r) AML: HNT-34 cell line (AID 2202234). Also: nearly all actives have a fitted effect of over 35% in size. Also: potency is read from the fitted curve at half-maximal effect. In short, it runs like this:
(§1)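 Seeding density was 500 cells/well, and drug exposure lasted 48 hr under standard culture conditions. Read-out used CellTiter-Glo reagent with a 15 min room-temperature incubation before luminescence measurement; AUC and Z-AUC summarize the normalized responses.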

A short description of assay [6]: BET inhibitor-based combinations targeting novel dependencies in MECOM-rearranged (r) AML: AML-191 cell line (AID 2202236; also: nearly all actives have a fitted effect of over 35% in size; also: potency is read from the fitted curve at half-maximal effect). In short, it runs like this:
(§2)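 Readout: CellTiter-Glo luminescence. Exposure: 48 h, 11 concentrations, 500 cells/well. Metric: AUC and within-line Z-AUC after DMSO/empty-well normalization.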

Assay [7] is described as follows: BET inhibitor-based combinations targeting novel dependencies in MECOM-rearranged (r) AML: AML-194 cell line (AID 2202237; also: nearly all actives have a fitted effect of over 40% in size; also: potency is read from the fitted curve at half-maximal effect). In short, it runs like this:
as §2

The nature of assay [8]: BET inhibitor-based combinations targeting novel dependencies in MECOM-rearranged (r) AML: UCSD-AML1 cell line (AID 2202235). Also: nearly all actives have a fitted effect of over 40% in size. Also: potency is read from the fitted curve at half-maximal effect. In short, it runs like this: as §1
Assay [9] can be described thus: BET inhibitor-based combinations targeting novel dependencies in MECOM-rearranged (r) AML: MV-4-11 cell line (AID 2202233). Also: nearly all actives have a fitted effect of over 45% in size. Also: potency is read from the fitted curve at half-maximal effect. Summed up: as §1
Assay [10] is described as follows: BET inhibitor-based combinations targeting novel dependencies in MECOM-rearranged (r) AML: SET-2 cell line (AID 2202231). Also: potency is read from the fitted curve at half-maximal effect; nearly all actives have a fitted effect of over 35% in size. Particulars: SET-2 AML cells viability, CellTiter-Glo luminescence, 48 h; viability: stronger effect = lower value, concentration not given here. In short, it runs like this: as §2
Background: In ATP-based viability assays light output follows the ATP content of the culture.

A short description of assay [11]: BET inhibitor-based combinations targeting novel dependencies in MECOM-rearranged (r) AML: OCI-AML3 cell line (AID 2202232). Also: potency is read from the fitted curve at half-maximal effect; nearly all actives have a fitted effect of over 35% in size. The note with it: Potency: OCI-AML3 viability. In short, it runs like this:
as §2

Assay [12] concerns the target Retinal dehydrogenase 2 (Homo sapiens) (UniProt O94788). As to the kind of experiment: qHTS for Inhibitors of the Aldehyde Dehydrogenase Family (ALDH1A2) Confirmation screens (AID 2061314). Also: nearly all actives have a fitted effect of over 65% in size.

Molecules are shown by their SMILES. “And” between values parts separate entries of the source, which are not always exact repeats. Identical values can stand only once. Inconclusive results are not listed. Values without a mark were called inactive. The source made the active and inactive calls. Calls follow the shape of the dose curve; as a rule, active = well fitted curve in the direction sought with a large enough effect; inconclusive = small, poorly fitted or top-dose-only effect, or another doubt; inactive = no such curve, though single readings can be large; an effect the other way counts as inactive or inconclusive.

Chain of Cellular tumor antigen p53 (Homo sapiens) (P04637 whole entry, looked up): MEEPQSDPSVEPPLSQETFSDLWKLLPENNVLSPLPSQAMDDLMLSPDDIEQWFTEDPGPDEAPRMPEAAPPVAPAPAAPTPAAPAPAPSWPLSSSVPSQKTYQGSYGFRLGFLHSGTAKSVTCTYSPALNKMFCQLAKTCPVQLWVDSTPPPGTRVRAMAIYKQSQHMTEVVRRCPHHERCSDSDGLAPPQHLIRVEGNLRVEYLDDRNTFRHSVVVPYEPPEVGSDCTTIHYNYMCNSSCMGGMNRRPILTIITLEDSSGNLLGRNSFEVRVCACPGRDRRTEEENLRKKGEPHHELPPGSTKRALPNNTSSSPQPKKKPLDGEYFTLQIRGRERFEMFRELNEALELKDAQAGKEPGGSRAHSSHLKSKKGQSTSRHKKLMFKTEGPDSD

On to `Nc1ncnc2c1c(-c1cccc(OCc3ccccc3)c1)cn2C1CC(CN2CCC2)C1` (configuration not stated), for which the activation in assay [1] is 26% and 8.59%. In addition, the Potency entry in [2], in assay [3] and in [4] was “inactive” throughout. Also, the values for the Potency in assay [5], in assay [6] and in [7] were 18.6 µM (active), 18.6 µM (active) and 16.6 µM (active), respectively.

Consider `C=Cc1cc(O)cc2nc(-c3ccc(O)c(F)c3)oc12`, for which the activation in assay [1] was -0.955%. Besides, the Potency result in assay [2], in assay [3], in [4], in [5], in [8] and in assay [7] was “inactive” each time.

For the compound `CC[C@H](CC#N)OC(=O)N[C@@H](C)c1cccc(NC(=O)Nc2ccc(-c3cnco3)c(OC)c2)c1`, the activation in assay [1] was 7.84% and -10.5%. The Potency entry in assay [2], in [3] and in [4] was “inactive” throughout. Besides, the Potency in assay [9] was 235 nM (active); in [5], 0.525 µM (active); in assay [8], 0.296 µM (active).

As to `CCN(CC)Cc1ccc2cc(COC(=O)Nc3ccc(C(=O)NO)cc3)ccc2c1`, the Potency is 30.1 µM (active) and 27.3 µM (active) in [1]; 0.662 µM (active) in assay [10]; 0.662 µM (active) in [11]; 372 nM (active) in assay [9]; 0.934 µM (active) in assay [5]; 0.525 µM (active) in [8]. The Potency in [6] is 0.742 µM (active); in assay [7], 0.934 µM (active). Also, the Potency result in [2] and in [3] was “inactive” in each case.

Turning to `N#Cc1ccc(Oc2ccc3c(c2)COB3O)cc1`, the activation in assay [1] was 19.4% and -4.77%. For the same compound, the Potency entry in assay [2] and in assay [5] was “inactive” in each case. Moreover, the Potency in [3] is 2.82 µM (active); in assay [6], 13.2 µM (active).

As to `Cc1nc(C(=O)NCC(=O)O)c(O)c2ccc(Oc3ccccc3)cc12`, the activation in [1] was 24.6% and -12.3%. Also, the Potency result in assay [2], in assay [3], in assay [4], in [8], in assay [6] and in assay [7] was “inactive” throughout.

For the compound `CCNC(=O)c1noc(-c2cc(C(C)C)c(O)cc2O)c1-c1ccc(CN2CCOCC2)cc1`, the activation in assay [1] was -2.59% and -6.68%. Further, the Potency entry in assay [2], in [3] and in assay [4] was “inactive” in each case. In [8], the Potency is 0.0166 µM (active).

With `O=C1Nc2ccc(Cl)cc2[C@@](C#CC2CC2)(C(F)(F)F)O1`, in [1], the activation was 17.5% and 0%. The Potency result in assay [2], in assay [3], in [4] and in assay [8] was “inactive” each time. Further, the Potency in assay [9] was 23.5 µM (active) and 20.9 µM (active).

Regarding `COC(=O)c1ccc(OC(CO)C(O)c2ccc(O)c(OC)c2)c(OC)c1` (configuration not stated), in assay [1], the activation was 9.82%. For the same compound, the Potency entry in assay [2] and in [12] was “inactive” in each case.

Turning to `O=C(Nc1cccnn1)N1CCC(=Cc2cccc(Oc3ccc(C(F)(F)F)cn3)c2)CC1`, in assay [1], the activation was -1.43%. Besides, the Potency result in [2], in assay [3], in assay [4] and in assay [8] was “inactive” throughout. Further, the Potency in assay [6] and in assay [7] was 18.6 µM (active) in each case.

In the case of `O=C(NCCCNc1nc(Nc2cccc(CN3CCOCC3)c2)ncc1C1CC1)C1CCC1`, the activation in [1] was -15.3%. Further, the Potency entry in [2], in assay [3] and in assay [4] was “inactive” throughout. In addition, the Potency in assay [9] is 417 nM (active).

Take `COCCCOc1ccnc(CS(=O)c2nc3ccccc3[nH]2)c1C` (configuration not stated): the activation in assay [1] is -8.47% and 40% and -11.5%. For the same compound, the Potency result in assay [2], in assay [3], in assay [4], in assay [5], in assay [8] and in assay [6] was “inactive” each time. The Potency result in assay [7] was “inactive”.

`COc1cc(O)cc2c1C(=O)OC(C)CCCCCCC2` (configuration not stated): the activation in assay [1] is 1.79%. Further, the Potency entry in [2], in [12] and in [4] was “inactive” each time.

Take `CCC1=C(C)CN(C(=O)NCCc2ccc(S(=O)(=O)NC(=O)NC3CCC(C)CC3)cc2)C1=O` (configuration not stated): the activation in assay [1] is -11% and 10.7% and 1.91%. Moreover, the Potency result in assay [2], in [3], in assay [4], in assay [9], in assay [5] and in [8] was “inactive” each time. The Potency entry in [6] and in [7] was “inactive” in each case.

Consider `O=C(Nc1cccnc1)N1CCC(Cc2cccc(Oc3ccc(C(F)(F)F)cn3)c2)CC1`, for which, in assay [1], the activation is -5.98% and -11%. Moreover, the Potency result in assay [2], in assay [3] and in assay [4] was “inactive” each time. The Potency is 5900 nM (active) in assay [9], 26.3 µM (active) in assay [8] and 20.9 µM (active) in assay [6].

For the compound `CC(C)(C)OC(=O)N[C@H]1CCCCCC=C[C@@H]2C[C@@]2(C(=O)NS(=O)(=O)C2CC2)NC(=O)[C@@H]2C[C@@H](OC(=O)N3Cc4cccc(F)c4C3)CN2C1=O`, the activation in assay [1] was 5.4%. The Potency entry in assay [2], in assay [3], in assay [4], in [5], in assay [8] and in assay [6] was “inactive” throughout. In addition, in assay [7], the Potency result was “inactive”.

Regarding `c1cc(OCCN2CCCCC2)cc(-c2n[nH]c3ccc(-c4ncn[nH]4)cc23)c1`, the activation in assay [1] is 5.89% and 12.9%. Besides, the Potency entry in [2], in [3] and in assay [4] was “inactive” throughout. The figures for the Potency in [9], in assay [5] and in assay [8] were 1860 nM (active), 14.8 µM (active) and 13.2 µM (active), respectively.

For the origin of these results see PubChem BioAssay (NCATS).
